For 42 sequences, binding signal results are on record in PMC7819943, “Rice protein-binding microarrays: a tool to detect cis-acting elements near promoter regions in rice”.

In all, about 39,000 sequences were measured (“fluorescence intensity (a.u.)”: median about 4,300, highest 2% from about 39,000 on). Shown is part of a subset that was picked to be rich in the highest values.

The target in this assay is T1, OsSMF1 (Oryza sativa, UniProt Q6ZLB0 1-436).
T1 sequence: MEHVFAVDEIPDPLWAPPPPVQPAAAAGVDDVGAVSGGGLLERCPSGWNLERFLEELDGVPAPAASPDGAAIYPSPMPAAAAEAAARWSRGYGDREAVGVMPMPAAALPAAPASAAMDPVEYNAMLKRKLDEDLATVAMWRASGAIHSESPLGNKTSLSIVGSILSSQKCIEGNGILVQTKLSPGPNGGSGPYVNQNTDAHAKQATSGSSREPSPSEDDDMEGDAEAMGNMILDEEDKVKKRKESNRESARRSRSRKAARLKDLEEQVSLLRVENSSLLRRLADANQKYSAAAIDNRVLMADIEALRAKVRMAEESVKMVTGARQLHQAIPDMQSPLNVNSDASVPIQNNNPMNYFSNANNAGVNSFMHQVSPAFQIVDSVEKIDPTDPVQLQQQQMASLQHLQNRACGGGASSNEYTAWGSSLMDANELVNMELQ
Kind of assay: protein-binding microarray (RPBM); PBS, 2% BSA, 51.3 ng/ul salmon testes DNA, 50 uM zinc acetate, 200 nM TF, 25 C, 1 h; high values mean tight binding. As to conditions: protein: recombinant; tags: N-terminal polyhistidine and DsRed monomer fusion (pET32a); chain copies: 2; label: CyDye5-dUTP incorporated in the synthesized complementary strand; 3' TTTTT single-stranded linker to array surface; dsDNA, one strand shown. Put shortly:
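Transcription factors were each fused at the N-terminus to a polyhistidine tag plus DsRed and expressed in E. coli BL21-CodonPlus before Ni–NTA purification. Binding to a double-stranded custom Agilent array was carried out with 200 nM protein at 25 °C for 1 h in PBS, 2% BSA, salmon testes DNA and 50 µM zinc acetate. The binding signal is per-feature fluorescence intensity, in arbitrary units, on an Axon 4000B scanner.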
“ATCGAATGATCTAACGGCTCACACACTCCCACGCACTTTGCGGAGTCACCTAGTGCAG”: the binding signal was 3290 fluorescence intensity (a.u.).

Regarding “GAATCTACTGGGCATTTCGTCAAACAGCTCATCTGCGCCCCGGAGTCACCTAGTGCAG”, the binding signal is 3590 fluorescence intensity (a.u.).

In the case of “ACAAACTTCCAACTTTTCTATCACATCGTTCCAATTTCAACGGAGTCACCTAGTGCAG”, the binding signal is 22100 fluorescence intensity (a.u.).

As to “AGAGCAAGGCGCCGGTGGTGCTCATCAAGCCGTCGGCGACCGGAGTCACCTAGTGCAG”, the binding signal was 63100 fluorescence intensity (a.u.).

For the sequence “TGTCCCCGAACCGGATCTGCCCGATGCTCGCCGTCAGCATCGGAGTCACCTAGTGCAG”, the binding signal is 4300 fluorescence intensity (a.u.).

With “GGGCAGCGTGTACAAGCCGGACAACGTGTCGCCGCCGGAGCGGAGTCACCTAGTGCAG”, the binding signal was 3340 fluorescence intensity (a.u.).

Consider “GACCAAACCTCCAATTAACAAGGTAGTTTAACACACATCACGGAGTCACCTAGTGCAG”, for which the binding signal is 16100 fluorescence intensity (a.u.).

Consider “CCTCCTCAACGCCGCCACCTCATCCGTCCATACAGCGCCGCGGAGTCACCTAGTGCAG”, for which the binding signal is 7110 fluorescence intensity (a.u.).

With “GAGAGAATCTTGGAACGATTAGTAGTACATAAAGTAGAATCGGAGTCACCTAGTGCAG”, the binding signal is 3650 fluorescence intensity (a.u.).

As for “TGTTTTCTAATATTTACAATCAGATCCCTTGAGTGAGTCACGGAGTCACCTAGTGCAG”, the binding signal is 4150 fluorescence intensity (a.u.).

As to “GCTCTCGCTGACGCTGCCGCTCCGCCTGCCTCCGCCCGCGCGGAGTCACCTAGTGCAG”, the binding signal was 3900 fluorescence intensity (a.u.).

Regarding “TTCTGTAACTTTTCCAACTCACCTTCCTCGCTTCCCACGCCGGAGTCACCTAGTGCAG”, the binding signal is 4820 fluorescence intensity (a.u.).

On to “CCCATGGCGTGCCACTCCGGCGGTCCGGCCGCCACGTCAGCGGAGTCACCTAGTGCAG”, for which the binding signal was 38500 fluorescence intensity (a.u.).

Consider “CTAGAGGAAGTGGGGAAGCCGACGACCCCACGTCTCGCCACGGAGTCACCTAGTGCAG”, for which the binding signal is 3940 fluorescence intensity (a.u.).

In the case of “GACTAACAAAATCGTTGAAACTTGCGAAGTTTCTTTTGATCGGAGTCACCTAGTGCAG”, the binding signal was 64700 fluorescence intensity (a.u.).

As for “TAAAATAGTTTTAAAACTTTAAGTTGAAAGTAAATACTTTCGGAGTCACCTAGTGCAG”, the binding signal is 27900 fluorescence intensity (a.u.).

As to “TACTTTCAACTCTAACTTGAAAACTTTCAACTTTGACTTGCGGAGTCACCTAGTGCAG”, the binding signal was 3860 fluorescence intensity (a.u.).

In the case of “CCACCCACGGAGCCAGCTCACTACCACCGTTTGTCGCCTCCGGAGTCACCTAGTGCAG”, the binding signal was 4360 fluorescence intensity (a.u.).

In the case of “GTACTACTCCCTCCGTTTCTCCCTCCGTTTCAAAATGTTTCGGAGTCACCTAGTGCAG”, the binding signal is 3220 fluorescence intensity (a.u.).

“ACATGTGTTCACGCGTGTGTATCTTCTACTCCCTCCGTTTCGGAGTCACCTAGTGCAG”: the binding signal was 43200 fluorescence intensity (a.u.).

With “TTCTTCCTCCGTCAGTTCATCATCTCTCTGTGTGTGTTTTCGGAGTCACCTAGTGCAG”, the binding signal is 3570 fluorescence intensity (a.u.).

Turning to “GTCGTGCTAGCTCGATCCATTTCCTACGTGTGCACCAAACCGGAGTCACCTAGTGCAG”, the binding signal was 5810 fluorescence intensity (a.u.).

Regarding “CGCCGGCACAGCGACATAGCTGACGTCGACGATGCTCACTCGGAGTCACCTAGTGCAG”, the binding signal is 5350 fluorescence intensity (a.u.).

“CGCCGCGAAGGCGCGAAGCCCCGTCACCGCGCGCGCGCGCCGGAGTCACCTAGTGCAG”: the binding signal is 5540 fluorescence intensity (a.u.).

As to “CGCCTTCGTCCCATCTCGACCGTCCACGTGTGGCCCATCCCGGAGTCACCTAGTGCAG”, the binding signal is 8200 fluorescence intensity (a.u.).

In the case of “GTCTTTCCGAGTGGTGGCGGCGGTGGCTGATCTGCTTGTGCGGAGTCACCTAGTGCAG”, the binding signal was 3420 fluorescence intensity (a.u.).

Regarding “ATTCCATATTTCCATTCCACACGTCTTGAGAGCTAATCTTCGGAGTCACCTAGTGCAG”, the binding signal was 3400 fluorescence intensity (a.u.).

Consider “GCGCGCGCCACCGCACCCGCGACGCCGACGTGTTCATGACCGGAGTCACCTAGTGCAG”, for which the binding signal was 5890 fluorescence intensity (a.u.).

Turning to “CCGTTTCCGAATCTCGAGGCGCAAGAGGCCATCGAACGGCCGGAGTCACCTAGTGCAG”, the binding signal is 38300 fluorescence intensity (a.u.).

Turning to “TGGAGGTTATGAATCATACTCGGACGATAGTTAAGGGAGTCGGAGTCACCTAGTGCAG”, the binding signal is 49700 fluorescence intensity (a.u.).

Turning to “TTGGATGACACAACAACATGTAAGGTTAGAAACGATATGTCGGAGTCACCTAGTGCAG”, the binding signal was 3990 fluorescence intensity (a.u.).

Regarding “ACGACATGCGTGCAAATGCATTGTAAATTTGTAATACGGCCGGAGTCACCTAGTGCAG”, the binding signal was 22300 fluorescence intensity (a.u.).

“AGAGGCATGGGAGTCATGTTCAGGGTGATGGGAGATGGAGCGGAGTCACCTAGTGCAG”: the binding signal was 3260 fluorescence intensity (a.u.).

As for “CATATATATCTGACTAAAACGGTATATGTTGCACGTAGTGCGGAGTCACCTAGTGCAG”, the binding signal was 3360 fluorescence intensity (a.u.).

As to “TCATCATCATCATCATTATTAAAGTAAATTTCAGAAAACTCGGAGTCACCTAGTGCAG”, the binding signal is 21600 fluorescence intensity (a.u.).

Regarding “GCGGCCTATTGTTAGCGAGGAGTCACCCAGATTCTTCTCCCGGAGTCACCTAGTGCAG”, the binding signal was 6870 fluorescence intensity (a.u.).

Take “ATCACTCTACTTTGTCTGTGTCATATTATAAGCTGCTTGACGGAGTCACCTAGTGCAG”: the binding signal was 5640 fluorescence intensity (a.u.).

As to “TTAATAGTATAGTAAGCAATTGTTGTATGAATTGGCTATTCGGAGTCACCTAGTGCAG”, the binding signal is 27200 fluorescence intensity (a.u.).

Take “TTTCTTTTCAGACGATGACGTCACACCGTTCTTCATGTATCGGAGTCACCTAGTGCAG”: the binding signal is 12300 fluorescence intensity (a.u.).

As to “GTACGTCGGAAGCAACGGCAGACATGACAGCATATGGCCTCGGAGTCACCTAGTGCAG”, the binding signal is 15900 fluorescence intensity (a.u.).

For the sequence “CGCACTTCCGTCGCCTCCCCGCATCGCGTCGTACAACGGGCGGAGTCACCTAGTGCAG”, the binding signal is 18300 fluorescence intensity (a.u.).

For the sequence “ACTCCGGTCCAGGAAAATTATTCCTATAGTAATGTAATAACGGAGTCACCTAGTGCAG”, the binding signal is 42900 fluorescence intensity (a.u.).
